CYP2C9 inh: blocks human cytochrome P450 2C9; P11712; CYP2C9 Supersomes, luciferin-H conversion, luminescence; inhibition, % at 5 µM; actives 20% (n = 96,000); AID 777;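 active = blocking of liver enzyme CYP2C9 beyond about 50% at 5 µM, limit read from the data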
CYP2C19 inhib: inhibitors of human CYP2C19 | CYP2C19 Supersomes, luciferin-H EGE luminescence, 30 min | inhibition, % at 5 µM | actives 21% (n = 96,000);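 active = CYP2C19 inhibition above a set limit at 5 µM in the primary screen, cut at about 50% in these data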;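 also: plate controls were negative control wells for no effect and 2.5 mM tranylcypromine positive control for full effect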
Target sequence (P33261 whole entry, looked up): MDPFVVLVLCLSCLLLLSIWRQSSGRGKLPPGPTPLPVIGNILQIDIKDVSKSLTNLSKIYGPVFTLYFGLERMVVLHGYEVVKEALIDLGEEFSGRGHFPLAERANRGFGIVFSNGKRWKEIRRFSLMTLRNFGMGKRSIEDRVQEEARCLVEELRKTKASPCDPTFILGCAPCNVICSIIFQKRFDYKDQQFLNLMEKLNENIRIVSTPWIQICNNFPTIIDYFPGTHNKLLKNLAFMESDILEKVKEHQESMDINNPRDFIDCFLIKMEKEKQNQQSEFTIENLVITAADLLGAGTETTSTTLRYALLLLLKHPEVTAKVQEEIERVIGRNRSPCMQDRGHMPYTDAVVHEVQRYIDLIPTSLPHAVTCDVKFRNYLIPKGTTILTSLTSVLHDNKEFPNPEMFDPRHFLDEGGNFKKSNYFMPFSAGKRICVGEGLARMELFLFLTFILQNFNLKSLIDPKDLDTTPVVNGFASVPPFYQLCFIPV
CYP2C19 activ: activators of human cytochrome P450 2C19. recombinant CYP2C19, luciferin-H EGE luminescence; active compounds read high; 0 = fully inhibited enzyme, 1 = untreated enzyme. activation factor at 5 µM. 96,000 tested, under 10 active;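 active = activation factor of at least 2 at 5 µM in the primary screen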;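 also: 0 = wells with 2.5 mM tranylcypromine and 1 = vehicle-only wells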
CYP2C9 activ: CYP2C9 (human) activation; actives 1.4% (n = 96,000); P11712; recombinant CYP2C9, luciferin-H conversion, luminescence; active compounds read high; factor 1 = untreated enzyme, 0 = blocked; activation factor at 5 µM;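 active = activation factor of 2 or more for CYP2C9 at a 5 µM dose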;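 also: 0 = sulfaphenazole-blocked wells and 1 = vehicle-only wells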
* hit, by the source's call. An excerpt weighted towards active compounds, which were near 31% of everything screened.

SMILES | CYP2C9 inh | CYP2C19 inhib | CYP2C19 activ | CYP2C9 activ
O=C(Nc1ccc(Cl)cn1)C1CCCN1S(=O)(=O)c1ccccc1 (stereo not drawn) | 80.4* | 21.6 | 0.8 | 0.2
O=C(N/N=C/C1C(c2ccccc2)C1(Cl)Cl)c1cccc(Br)c1 (stereo not drawn) | 70.5* | 17.5 | 0.8 | 0.3
COc1ccc(OC)c(NC(=O)CSc2nnc(C)n2Cc2ccccc2)c1 | 29.4 | 87.2* | 0.1 | 0.7
Cc1cc(C)n(CCc2nc(-c3ccco3)cs2)n1 | -1.2 | 32.4 | 0.7 | 1
CC1Cc2ccccc2N1C(=O)CSc1nnc2n1C(C)(C)Cc1ccccc1-2 (stereo not drawn) | 56.3* | 73.9* | 0.3 | 0.4
c1ccc(-c2noc(CSc3nc4ccccc4o3)n2)cc1 | 5.4 | 6.0 | 0.9 | 0.9
COc1ccc(Br)cc1CNC(=O)C1CCN(S(=O)(=O)N2CCCCC2)CC1 | -119.2 | 23.1 | 0.8 | 2.2*
Cc1ccc(C)c(N(CC(=O)NC2CCCC2)C(=O)CCCC(=O)Nc2ccccn2)c1 | 83.4* | 80.1* | 0.2 | 0.2
CS(=O)(=O)N(CC(=O)N1CCN(c2ccccc2)CC1)c1cc(C(F)(F)F)ccc1Cl | -111.6 | 26.5 | 0.7 | 2.1*
O=C(Nc1ccc(Br)cc1)C1CCCN1S(=O)(=O)c1cccs1 (stereo not drawn) | 90.4* | 95.6* | 0 | 0.1
COc1ccccc1/C=C/C=N/N1CCN(c2ccccn2)CC1 | -61.1 | 44.8 | 0.6 | 1.6
CC1CCN(C(=O)C2Cc3ccccc3CN2S(=O)(=O)c2ccc(F)cc2)CC1 (stereo not drawn) | 20.9 | 20.5 | 0.8 | 0.8
O=S(=O)(Cc1cc(-c2ccc(Cl)cc2)no1)c1ccccc1 | 17.0 | 39.0 | 0.6 | 0.8
CCN(CC)CC(=O)n1c2c(c3ccccc31)CCCC2 | -15.7 | 37.2 | 0.6 | 1.2
O=C(NCCNC(=O)c1ccc(Br)o1)c1ccc(Br)o1 | 13.9 | 21.7 | 0.8 | 0.9
CSc1nc2ncc3c(n2n1)CC1c2ccccc2CCN1C3=O (stereo not drawn) | 54.6* | 71.7* | 0.3 | 0.5
CSc1snc(SCC(N)=O)c1C#N | 2.7 | -1.0 | 1 | 1
CCNC(=O)C1CCCN1S(=O)(=O)c1ccc(OC)cc1 (stereo not drawn) | -49.5 | -9.2 | 1.1 | 1.5
CSc1cccc(NC(=O)CSc2ccc(C)cc2)c1 | -4.7 | 19.0 | 0.8 | 1
O=C(Cc1cccs1)NCCn1ccc2ccccc21 | 17.9 | 73.1* | 0.3 | 0.8
CCCc1nc(SCC(=O)N2CCc3ccccc3C2)c2ccccc2n1 | 78.5* | 57.1* | 0.4 | 0.2
Cc1ccc(S(=O)(=O)NC(=O)NCc2ccc(Cl)cc2)cc1 | 10.7 | -6.3 | 1.1 | 0.9
O=C(NCCCCNC(=O)c1c(F)c(F)c(F)c(F)c1F)c1c(F)c(F)c(F)c(F)c1F | 1.2 | -18.7 | 1.2 | 1
CC(C)C(=O)NCCn1ccc2ccccc21 | 34.9 | 57.2* | 0.4 | 0.7
Cc1csc(NC(=O)CCc2nc3ccccc3s2)n1 | -77.0 | 83.0* | 0.2 | 1.8
SMILES | CYP2C9 inh | CYP2C19 inhib | CYP2C19 activ | CYP2C9 activ
O=C(Cc1nc(-c2ccc([N+](=O)[O-])cc2)cs1)Nc1ccccc1 | 62.5* | 29.7 | 0.7 | 0.4
Cc1ccc(CNS(=O)(=O)c2ccc(C(C)(C)C)cc2)n1C | -89.6 | 73.2* | 0.3 | 1.9
CC(C)c1cc(CN2CCN(CCC#N)CC2)cc(C(C)C)c1O | -21.3 | -12.1 | 1.1 | 1.2
COCCN(CC(=O)NC1CCCCC1)C(=O)c1csnn1 | -10.1 | -8.3 | 1.1 | 1.1
Cc1nc2ncnn2c(N2CCC(C(=O)NC3CCCC3)CC2)c1Cc1ccccc1 | 60.0* | 66.3* | 0.3 | 0.4
O=C(Cc1ccc(F)cc1)c1ccc(O)cc1O | 37.7 | 53.0* | 0.5 | 0.6
CS(=O)(=O)N(CC(=O)Nc1ccc2c(c1)OCO2)c1ccc2c(c1)OCO2 | 28.1 | 43.5 | 0.6 | 0.7
CC(C)(C)c1nnc2sc(SCC(=O)c3ccc(Cl)cc3)nn2c1=O | 10.5 | -5.3 | 1.1 | 0.9
Cc1ccc(S(=O)(=O)NC(c2ccccc2)C(C)C(=O)n2nc(C)cc2C)cc1 (stereo not drawn) | 49.6 | 99.7* | 0 | 0.5
Cn1c(=O)c2c3c(sc2n2c(SCc4ccc5c(c4)OCO5)nnc12)COC(C)(C)C3 | 19.3 | -3.7 | 1 | 0.8
CN(CC(=O)N1CCCc2c1c(=O)oc1ccc(O)cc21)Cc1ccccc1 | 66.7* | 96.1* | 0 | 0.3
COc1ccc(C2(C(F)(F)F)NC(=O)N(C)C(=O)N2C)cc1 (stereo not drawn) | -4.1 | 11.6 | 0.9 | 1
CCCn1c(N2CCN(CC(=O)Nc3ccc4c(c3)OCCO4)CC2)nc2ccccc21 | 13.5 | 23.2 | 0.8 | 0.9
NC(=O)c1c(-c2ccccc2)oc2ccc(O)cc12 | -114.9 | 49.9 | 0.5 | 2.1*
CC(=O)c1c(C)[nH]c(C(=O)Nc2ccc(C)c(C)c2)c1C | 64.7* | 37.4 | 0.6 | 0.4
Cc1ccc(/C=N/N2C(=O)C3C(C2=O)C2C=CC3C23CC3)o1 (stereo not drawn) | 2.9 | 18.9 | 0.8 | 1
O=C1NC(=O)C2C1C(c1ccccc1)N1C3C(=O)NC(=O)C3C(c3ccccc3)N21 (stereo not drawn) | 17.1 | 13.0 | 0.9 | 0.8
Cc1cc(C)cc(OCc2nnc(SCC(=O)OC(C)C)o2)c1 | -25.9 | 59.7* | 0.4 | 1.3
CCn1c(SCC(=O)Nc2nc(-c3ccccc3)cs2)nnc1-c1ccccc1 | 96.0* | 93.6* | 0.1 | 0
O=C1CCN2C=Nc3cccc4ccc1c2c34 | 13.1 | 5.8 | 0.9 | 0.9
O=C1CC(=O)C(n2cncn2)C(c2ccc(Cl)cc2Cl)C1 (stereo not drawn) | 74.5* | 10.1 | 0.9 | 0.3
CCN(CC)S(=O)(=O)c1cccc(-c2nnc(SCC(=O)NC3CCCC3)n2N)c1 | 8.3 | 20.3 | 0.8 | 0.9
COc1cc2cc(CN(Cc3nnnn3Cc3ccco3)C3CCCCC3)c(=O)[nH]c2cc1OC | 11.9 | 18.0 | 0.8 | 0.9
CN(C)c1nc(N)nc(CSc2nnnn2-c2ccc(C(=O)O)cc2)n1 | -21.4 | -3.8 | 1 | 1.2
CCc1nc(N[C@@H](CC(C)C)C(=O)O)c2oc3ccccc3c2n1 | -6.4 | 20.0 | 0.8 | 1.1
SMILES | CYP2C9 inh | CYP2C19 inhib | CYP2C19 activ | CYP2C9 activ
COc1ccccc1NC(=O)c1csc(-n2nc(C)cc2C(F)(F)F)n1 | 27.7 | 8.5 | 0.9 | 0.7
CCn1ncc(/C=N/N=C2\CCC3C4CCc5cc(O)ccc5C4CCC23C)c1C (stereo not drawn) | 80.5* | 47.9 | 0.5 | 0.2
COc1ccc(C2C(C(C)=O)=C(O)C(=O)N2CCc2c[nH]c3ccccc23)cc1OC (stereo not drawn) | 88.9* | -3.7 | 1 | 0.1
Cc1cc(C)n(C(=O)CCCCCCCCC(=O)n2nc(C)cc2C)n1 | 58.4* | 70.9* | 0.3 | 0.4
CC(C)CC(=O)Nc1cccc(-c2cn3ccsc3n2)c1 | 35.7 | 8.8 | 0.9 | 0.6
CCOc1ccc(C(C(=O)NC2CCCC2)N(Cc2ccccc2)C(=O)c2nsc(Cl)c2Cl)cc1 (stereo not drawn) | 25.0 | 7.8 | 0.9 | 0.8
C/C(N)=C(/C#N)C(=O)COC(=O)C(NS(=O)(=O)c1ccc(Cl)cc1)C(C)O (stereo not drawn) | 15.9 | 13.9 | 0.9 | 0.8

High-throughput results (PubChem)
